Screening results from PubChem.
DRD3 antagonist: blocks the human D3 dopamine receptor; AID 652054; P35462; hit rate 2.5% among 360,000; max response, negative = inhibition, %; D3R cells, DiscoveRx beta-arrestin luminescence, antagonist mode; stronger effect = lower value; in the data active means max response below about -50%; inconclusive means no clear call, values can overlap the other calls; further: on the % scale 0 is the no-effect control and ±100 the full control effect
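Cells plated overnight at 1500 cells/well, then exposed to library compounds with dopamine controls for 90 minutes at 37 degrees C. DiscoveRx reagent added for 30–60 minutes at room temperature; luminescence read, quantitative HTS format.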
D3 ag: agonists of human D3 dopamine receptor | P35462 | D3R DiscoveRx beta-arrestin cells, luminescence, 90 min | max activation, % | hit rate 0.58% among 410,000 | AID 652048; in the data active means max activation above about 30%; further: 0% is about no effect
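Agonist-mode cell screen: cells plated at 1500/well and incubated overnight at 37 °C, then exposed to library compounds for 90 min at 37 °C. Detection reagent was added for 30–60 min at room temperature, and luminescence was read.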
D1 agonist: agonists of human D1 dopamine receptor | HEK293 T-REx D1 cells, calcium flux, agonist mode | activation, % at 2 µM | hit rate 1% among 360,000; in the data active means activation above about 30%; further: 0% is about no effect
Target sequence (P21728 whole entry, looked up): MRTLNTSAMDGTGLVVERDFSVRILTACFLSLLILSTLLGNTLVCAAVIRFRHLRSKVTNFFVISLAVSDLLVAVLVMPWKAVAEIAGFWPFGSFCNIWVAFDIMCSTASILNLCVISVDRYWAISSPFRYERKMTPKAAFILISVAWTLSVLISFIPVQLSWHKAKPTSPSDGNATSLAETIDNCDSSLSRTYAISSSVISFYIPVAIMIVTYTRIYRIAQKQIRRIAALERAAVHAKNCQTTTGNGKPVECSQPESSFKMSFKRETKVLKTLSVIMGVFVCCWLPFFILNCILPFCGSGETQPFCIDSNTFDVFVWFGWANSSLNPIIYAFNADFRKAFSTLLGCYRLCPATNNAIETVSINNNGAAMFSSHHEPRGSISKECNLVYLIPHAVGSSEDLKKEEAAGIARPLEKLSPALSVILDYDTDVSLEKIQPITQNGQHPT
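Inducible HEK293 T-REx D1 cells, force-coupled to calcium signalling, were plated at 4000 cells/well with tetracycline and held overnight at 30 C. After no-wash calcium dye loading, compound-evoked calcium rise over 180 s flagged agonists.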
D1 antagonist: antagonists of human D1 dopamine receptor. AID 504652. activity change, negative = inhibition, % at 10 µM. P21728. hit rate 3.2% among 360,000. HEK293 TREx D1 cells, calcium flux, dopamine EC80; stronger effect = lower value; in the data active means activity change below about -30%; further: on the % scale 0 is the no-effect control and ±100 the full control effect
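Tetracycline-induced HEK293 T-REx cells with force-coupled D1 receptor were loaded with a no-wash calcium dye. Compound was added after a 10 s baseline and read kinetically for 180 s; EC80 dopamine was then added and calcium flux followed another 180 s.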
D1 PAM: enhances dopamine response at the human D1 receptor; P21728; HEK293 TREx D1 cells, calcium flux, dopamine EC20 potentiation; potentiation, % at 10 µM; hit rate 0.036% among 360,000; AID 504651; in the data active means potentiation above about 30%; further: 0% is about no effect
Active calls of the source: *; ? = inconclusive; · = no result given; ! = repeats disagree. In the library only some 6% were active in any assay of this set; here they are far more common.

SMILES	DRD3 antagonist	D3 ag	D1 agonist	D1 antagonist	D1 PAM
O=C(Nc1cc(Cl)ccc1Cl)N1CCN(C(=O)Nc2cc(Cl)ccc2Cl)CC1	-14	-5	·	·	·
O=S(=O)(NC(CO)Cc1ccccc1)c1cc(Cl)ccc1F (centres undefined)	37	6	·	·	·
CN1C(=O)/C(=C/c2ccc(O)c([N+](=O)[O-])c2)NC1=S	-74*	-15	0	7	-4
COC(=O)COc1ccc2c(=O)c(-c3ccccc3)coc2c1	-15	-7	10	-42*	-4
CCOc1ccc(C(C(=O)NC2CCCC2)N(CCCO)C(=O)c2ccc(-c3ccccc3)[nH]2)cc1 (centres undefined)	-16	-2	1	-30*	3
Cc1cc(NC2CCCCC2)nc2ccccc12	-67*	4	23	-33*	-6
CCC1C(=NO)C(CC)C(c2ccccc2)NC1c1ccccc1 (centres undefined)	13	23	1	-12	1
Cn1c(C(=O)NCc2ccccc2F)cc2oc3ccccc3c21	·	-2	3	-57*	-8
N#C/C(=C/c1ccc(C(=O)O)cc1)C(=O)Nc1ccccc1	-30	-13	3	-1	2
CC(Cc1cccs1)NC(=S)Nc1ccc(F)cc1 (centres undefined)	7	4	19	-44*	-5
CCCn1c(CCNc2nc(-c3ccc(Cl)c([N+](=O)[O-])c3)cs2)nc2cc(Cl)c(Cl)cc21	-2	-7	-1	0	3
c1ccc(CCNCCCOc2cccc3ccccc23)cc1	-67*	-17	50*	15	-5
Oc1ccc(/C=N/NC(=S)Nc2cccnc2)c(O)c1O	1	37*	1	1	3
Cc1onc(-c2ccccc2)c1C(=O)OCC(=O)Nc1cccc(Cl)c1	5	2	47*	2	·
COc1ccc(C(NC(=O)C2CCN(CCc3ccccc3)CC2)c2ccccn2)cc1 (centres undefined)	-75*	-18	·	·	·
Oc1sc(C=Nc2ccc(F)cc2)c2ccccc12	-16	0	132*	-25	-7
CN(C)S(=O)(=O)Oc1cccc(C(=O)Nc2ccc(Cl)c(Cl)c2)c1	-53*	5	11	-27	-4
Cc1ccc(N2CC(NC(=O)CCc3ccccc3)CC2=O)cc1 (centres undefined)	·	-1	-4	·	3
Cc1oc2cc(OCC(=O)O)ccc2c(=O)c1Oc1ccccc1	13	10	5	1	-3
O=[N+]([O-])c1ccc(OCC(O)CN(CCO)CCO)cc1 (centres undefined)	-14	6	4	-35*	-1
O=C(NC(=S)Nc1ccc(N2CCCC2)cc1)c1ccccc1[N+](=O)[O-]	-13	-14	0	-72*	-2
CN1CCN(C(=O)c2ccc(CS(=O)Cc3ccc(Cl)cc3)o2)CC1 (centres undefined)	-9	-5	3	-34*	0
N[C@H](CSCc1ccccc1)C(=O)Nc1ccc([N+](=O)[O-])cc1	-30	-9	7	-33*	-7
CCCCN(C)S(=O)(=O)c1ccc(C(=O)N(CCN(C)C)c2nc3ccc(C)cc3s2)cc1	-1	-3	2	-39*	-9
Cc1ccc(NC(=O)CSc2nc(=O)n3cc(C)ccc3n2)c(C)c1	5	5	3	-35*	-6
SMILES	DRD3 antagonist	D3 ag	D1 agonist	D1 antagonist	D1 PAM
COc1ccc(-c2ncc(CN3CCC(CO)(Cc4cccc(OC)c4)CC3)cn2)cc1	-18	1	39*	-1	6
CCCN(CC(=O)Nc1ccc(F)c(F)c1F)C(=O)c1ccc(N2CCCC2=O)cc1	-1	1	1	-6	-2
CCN(Cc1ccccc1)c1cc2c(c3c1ccn3C)C1CCC2C1 (centres undefined)	-55*	-13	·	·	·
CC(NC(=O)CN1C(=O)NC2(CCCC2)C1=O)c1ccc(Cl)cc1Cl (centres undefined)	-9	0	·	·	·
Cc1ccc(C(=O)NCCCNC(=O)Cc2ccc(Cl)cc2)cn1	8	-6	2	5	-4
COc1ccc(/C=C2\Cc3ccccc3C2=O)cc1OC	6	1	0	-4	-8
N#CC1=C(N)OC2=C(CC/C2=C\c2ccccc2)C1c1ccccc1 (centres undefined)	-1	1	-1	-20	-7
CCOC(=O)Nc1ccccc1C(=O)Nc1cc(C)cc(C)c1	-13	-17	2	-24	-4
O=C(Nc1cc(C(F)(F)F)ccc1Cl)c1cc(-c2ccc3c(c2)OCCO3)on1	·	2	3	7	-2
O=C1/C(=C/c2ccc(O)c(O)c2)Oc2cc(O)ccc21	16	10	46*	12	-6
CCOc1nc(C)cc(C)c1S(=O)(=O)c1cccc(Cl)c1	16	-5	30*	-49*	-4
Nc1c(-c2ccc(Cl)cc2)cnn1C1CCS(=O)(=O)C1 (centres undefined)	1	3	11	-30*	-10
Cc1ccccc1-c1nc(CN2CCC(C(=O)NCCCN3CCOCC3)CC2)c(C)o1	-9	-22	-2	8	-6
COc1ccccc1CNC(=O)CN(C)S(=O)(=O)c1ccc2c(c1)n(C)c(=O)c(=O)n2C	0	-2	1	7	6
Fc1cccc(Cc2c(-c3ccc(Cl)cc3)nc3ccc(Br)cn23)c1	13	2	·	·	·
FC(F)(F)Oc1ccc(Nc2nc(N3CCOCC3)nc(N3CCOCC3)n2)cc1	-4	0	6	-16	-2
O=C(O)CCS(=O)(=O)c1nc(-c2cccs2)cc(C(F)(F)F)n1	1	-13	2	1	-3
COc1ccc(-c2[nH][nH]c(=O)c2NC(=O)c2ccccc2Br)cc1	-53*	-6	·	·	·
COc1cccc(CN(C)C(=O)c2ccc(Oc3ccccc3)cc2)c1OC	12	16	32*	2	-7
CCCOc1ccc(C2C(=O)N(C3CCCCCC3)CC(=O)N2CCC2=CCCCC2)cc1OC (centres undefined)	·	-7	-1	6	-1
CCN1CCN(c2cc(-c3ccc(F)cc3)c3c(n2)CCCCCC3)CC1	·	-22	·	·	·
CCN1CCN(CCNC(=O)C2CCN(Cc3nc(-c4ccc(Cl)cc4)oc3C)CC2)CC1	·	·	2	-6	-4
CCOc1ccc(N2CC(C(=O)N3CCCC3)CC2=O)cc1 (centres undefined)	0	-3	0	-83*	-4
Cc1ccnc(NS(=O)(=O)c2ccc(-n3cccn3)cc2)c1	14	-1	2	-24	4
O=C(O)CCC(=O)NNC(=O)c1cccc(Br)c1	-24	3	1	5	-3
CN(C(=O)c1cccc(NC(=O)Cc2cccc([N+](=O)[O-])c2)c1)C1CCCC1	-75*	-19	·	·	·
Cc1cc(NC(=O)CN2CCC(O)CC2)nc2c1c(=O)oc1ccccc12	·	0	0	6	-3
CCOC(=O)c1c(-c2ccccc2)c2cc(OC)ccc2n1CCCN(C)C	-72*	-21	31*	-3	-6
COc1ccc(OC)c(/C=N/N2CCN(c3ccc(Cl)cc3)CC2)c1	-9	-1	3	-12	1
